Assay outcomes deposited in PubChem BioAssay by National Center for Advancing Translational Sciences (NCATS).
Vaccinia Venus: vaccinia inhibition (Venus reporter); Potency, µM (series often up to 36.5 µM), hits mostly inhibitors; 330,000 compounds, 0.46% hits; AID 720580; Vaccinia virus Venus reporter expression, fluorescence; calls by dose curve; tested in A549 cells; also: nearly all actives have a fitted effect of over 30% in size
VACV mCherry inh: inhibitors of vaccinia virus infection (mCherry reporter signal) | Vaccinia virus mCherry reporter infection, fluorescence | 310,000 compounds, 0.63% hits | AID 720579 | Potency, µM (series often up to 36.5 µM), most hits filed as inhibitors; calls by dose curve; tested in A549 cells; also: nearly all actives have a fitted effect of over 35% in size
FMDV inh: foot and mouth disease virus antiviral activity; FMDV antiviral cell-based qHTS; Potency, µM (highest dose often 57.9 µM), most hits filed as inhibitors; 410,000 compounds, 1.2% hits; calls by dose curve; tested in HEK293T cells; also: read-out not given here; nearly all actives have a fitted effect of over 45% in size
HCMV inh: human cytomegalovirus inhibition; HFF cells, HCMV-luciferase reporter, 72 h; active compounds read low; activity change, negative = inhibition, % at 57.5 µM; 410,000 compounds, 4.5% hits; in the data active = activity change below about -60%; inconclusive = no clear call, values can overlap the other calls; inactive = above about -39%
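Two compound doses tested in HFFs infected with HCMV-luciferase, MOI 1 PFU/cell, 72 h at 37C. Lysate luminescence read with OneGlo; data normalized against buffer-only and 10uM Salinomycin inhibitor controls.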
HCV inhibitor: HCV inhibition; Potency, µM (titrated, usually from 41.8 µM), hits mostly inhibitors; Huh7.5.1 HCVcc-Cre infection, luciferase reporter, 44 h; 340,000 compounds, 3.4% hits; active = well fitted inhibition curve with a large enough effect; inconclusive = small, poorly fitted or top-dose-only effect, or another doubt; inactive = no such curve, though single readings can be large or run the other way
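Reporter virus HCVcc-Cre (~0.5 moi) infects cells exposed to compound; seeding density 1,000 cells/well with 4 h settling beforehand. Luminescence, 15 sec read, taken 44 h post-infection following a 15 min RT substrate incubation.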
A number is an active result; - = inactive; ? = inconclusive; . = no result given; ! = not confirmed by another sample; [ ] = dose if it differs, or a comment. The list is not random: actives were taken first. Their share in the collection is about 7.3%.

SMILES	Vaccinia Venus	VACV mCherry inh	FMDV inh	HCMV inh	HCV inhibitor
Cc1ccc(C[n+]2cccc(-c3ccccc3)c2)c(C)c1	-	-	?	-95.7	?
Cc1ccc(-n2c(=O)c3ccc(C(=O)NCc4ccccc4Cl)cc3n(CC(=O)Nc3cccc(Cl)c3)c2=O)cc1	?	-	-	-	.
O=C(CCS(=O)(=O)c1ccc(Br)s1)Nc1cc(C(F)(F)F)cc(C(F)(F)F)c1	?	13µM	?	-90	.
CN(C(=O)CSc1cn(CC(=O)N2CCCCC2)c2ccccc12)c1ccccc1	-	-	-	-	.
CCN1CCCC1CNCc1cc2c(OC)c(OC)c(OC)cc2nc1N(C)C (centres undefined)	-	-	-	.	.
Cc1ccccc1NC(=O)Cc1nnc(SCC(=O)NC2=NCCS2)n1C	-	-	-	-	-
Cc1cc(Cl)c(S(=O)(=O)N2CCSCC2)cc1OCC(=O)NC1CCCCC1	.	.	-	-95	6.3µM
COc1ccccc1N1CCN(C(=O)CN2C(=O)COc3ccc(S(=O)(=O)N4CCOCC4)cc32)CC1	-	-	-	-	.
OC1CCCC1	-	-	-	-	-
N#Cc1cccc(NC(=O)CSc2ccc3c4c(cccc24)C(=O)c2ccccc2-3)c1	-	-	-	?	8.9µM
C[C@@H](C(=O)OCC(=O)c1ccc(F)c(F)c1)N1C(=O)C2CCCCC2C1=O (some centres undefined)	.	.	-	-	-
COc1ccc(-c2nc3cnccn3c2NCc2ccccc2)cc1SC1CCCCC1	-	?	?	.	10µM
CC(=O)OC1C[C@@]2(C)C(c3ccoc3)C[C@H]3O[C@@]32[C@@]2(C)C(=O)C(O)=C3C(C)(C)C(=O)C=C[C@]3(C)C12 (some centres undefined)	8.9µM	7.1µM	7.9µM	.	.
CCc1ccc(NC(=O)COc2ccc(F)cc2C(=O)c2cnn(-c3ccccc3)c2)cc1	-	-	-	-102	?
Cc1cccc(NC(=O)c2cccc(OC(=S)N3CCOCC3)c2)c1C	-	-	-	-	-
CCN(c1cccc(C)c1)S(=O)(=O)c1c(C)[nH]c(C)c1C(=O)N1CCCCC1	-	-	-	-	-
O=C(/C=C/c1ccc(Br)cc1)NCc1cccs1	-	-	-	-61	-
COC(=O)c1ccc(COc2ccccc2/C=C(\C#N)C(=O)Nc2c(C)cc(C)cc2C)cc1	-	-	?	-93.4	?
CC(C)c1ccc(CN2CCN(C(=O)CSc3nnnn3C3CC3)CC2)cc1	.	.	?	-90	5.6µM
CC#C[C@]1(O)CC[C@H]2[C@@H]3CCC4=CC(=O)CCC4=C3[C@@H](c3ccc(N(C)C)cc3)C[C@@]21C	-	-	-	-	35.5µM!
Cc1ccc(C2=NN(C(=O)CCCC(=O)O)C(c3ccco3)C2)cc1 (centres undefined)	-	-	-	?	-
Cc1cc(C)c(CN2CCN(CCCn3ccc(NC(=O)OCc4ccccc4)nc3=O)CC2)c(C)c1	?	?	?	-	7.9µM
Oc1cccc2cc(Nc3ccccc3)cnc12	.	.	-	-101	.
Cc1cc(Br)ccc1OCCCCNC(C)(C)C	-	?	-	-	13µM
COc1ccccc1-n1c(=O)c2c3c(sc2n(Cc2ccccc2F)c1=O)CN(C(C)=O)CC3	-	-	-	-	.
SMILES	Vaccinia Venus	VACV mCherry inh	FMDV inh	HCMV inh	HCV inhibitor
CCOc1ccccc1C(=O)Nc1cc(Cl)ccc1O	?	?	?	-	7.1µM
C/C(N)=C(/C#N)C(=O)CSc1nnc(SCc2ccc(Cl)cc2)s1	?	?	?	-64.0	?
COc1ccc(-c2cc(C#N)nc(N3CCNCC3)n2)cc1	.	.	-	-	-
Cc1ccc(C(=O)NC(=S)Nc2ccc(NC(=O)c3cccs3)cc2)cc1[N+](=O)[O-]	-	-	?	-78	-
COc1ccc(-c2coc3c(C)c4oc(=O)c(CCC(=O)O)c(C)c4cc23)cc1	-	-	-	.	2.5µM
CSc1ccc(CN(C)C(=O)c2cc(=O)c3ccccc3o2)cc1	-	-	-	-	-
Cc1nc(C(=O)Nc2cc(F)cc(Cl)c2)sc1C1(C)CC(c2ccccc2)=NO1 (centres undefined)	?	-	?	?	14.1µM
CC(C)NC(=O)N1CCC(n2nccc2NC(=O)CCOc2ccccc2)CC1	-	-	-	-	-
CCc1c(C)nc2c(-c3ccccc3)c(C)[nH]n2c1=O	-	?	?	-	-
CCCCc1ccc(NC(=O)c2ccc3c(c2)CCN3S(=O)(=O)CC)cc1	?	?	-	-64	.
N#Cc1nc(-c2ccc(COc3ccc(Cl)cc3)o2)oc1N1CCC(C(N)=O)CC1	-	-	?	-65	.
O=C(CCCN1C(=O)/C(=C/c2ccccc2OC(F)F)SC1=S)Nc1cccnc1	?	?	?	-65	11µM
COc1cc(N2C(=O)C=CC2=O)ccc1N1C(=O)C=CC1=O	?	-	32µM	-76	?
COc1ccccc1NS(=O)(=O)c1cc(NC(=O)C(C)(C)C)ccc1N1CCOCC1	-	-	-	-	?
Cc1ccc(OCC(=O)N/N=C\c2c(C)n(C)c3ccccc23)c([N+](=O)[O-])c1	.	.	-	.	16µM
O=C(CCCN1C(=O)/C(=C\c2cccs2)SC1=S)Nc1cccnc1	-	-	-	-93	-
Cc1nn(Cc2ccccc2)c(Cl)c1C(=O)OC(C)C(=O)Nc1ccc(F)cc1Cl (centres undefined)	-	-	-	-65	?
Cc1ccn2c(Nc3ccc4c(c3)OCO4)c(-c3ccccn3)nc2c1	-	-	?	-98	?
COC(=O)C1=C(C(=O)OC)C2OC1c1cc3ccccc3cc12	?	-	28µM	-	?
Cc1ccccc1C(=O)N1CCN(c2ccc(NC(=O)CSc3ccc(Cl)cc3)cc2)CC1	?	-	?	-70.6	11.2µM
CC(C)C[C@H]1CNC(=S)N1CC1CCCN1C[C@H](Cc1ccc(O)cc1)N1C[C@H](Cc2ccccc2)N(CC2CCCCCC2)C1=S (some centres undefined)	-	?	-	-	7.9µM
CCN1C(=O)c2ccccc2S(=O)c2ccc(C(=O)N3CCN(c4cccc(C)c4)C(C)C3)cc21 (centres undefined)	-	-	?	-	.
O=C(/C=C/c1ccc(O)c(O)c1)OC(Cc1ccc(O)c(O)c1)C(=O)O (centres undefined)	-	-	-	-	10µM
CCC(CC)C(=O)Nc1c(C(=O)N2CCN(c3ccccc3F)CC2)oc2ccccc12	-	-	-	-	.
COc1ccc(C(=O)Nc2cccnc2Cl)cc1OC	.	.	-	-87	-
SMILES	Vaccinia Venus	VACV mCherry inh	FMDV inh	HCMV inh	HCV inhibitor
CCOC(=O)/C(C#N)=C(C)/C=C1\Sc2ccccc2N1CC	-	-	-	-	?
COCCNc1nc(-c2cc(-c3ccccc3)on2)cc(C(C)C)n1	-	-	-	-63	10µM
Cc1cc(C)c2c(CN3CCN(c4ccccc4)CC3)cc(=O)oc2c1	-	-	-	-	.
CCOc1cc(NC(=S)NCCCN2CCOCC2)c(OCC)cc1NC(=O)C(C)C	-	-	-	-	-
Cc1ccc2c(=O)c(C(=O)c3ccc(F)cc3)cn(CC(=O)NCc3ccccc3)c2n1	-	-	-	-	.
COc1cc(NC(=O)c2ccccc2Cl)c2ncccc2c1	.	.	-	-	10µM
COc1ccc(-c2nc3ccccn3c2NC2CCCCC2)cc1SC1CCCCC1	?	?	?	-99	?
